Structures are written as SMILES. Where “and” joins values, the source holds several entries; their conditions need not be identical. Equal entries are not always repeated. Results filed as inconclusive are left out. Where a structure was tested more than once in an assay, its records may differ in their call. Calls of active or inactive are those of the source. Unless noted, calls come from the whole dose curve; as a rule, active = well fitted curve in the direction sought with a large enough effect in the repeat runs; inconclusive = weak or mixed curves; inactive = no such curve, though single readings can be large; an effect the other way counts as inactive or inconclusive.

The target of assay [1] is Estrogen receptor beta (Homo sapiens) (UniProt Q92731). Put plainly: qHTS assay to identify small molecule antagonists of the estrogen receptor beta (ER-beta) signaling pathway (AID 1259378; active = well fitted inhibition curve with a large enough effect in the signal ratio in the repeat runs, not every such curve was filed as active; the % refers to the signal ratio; note: potency is the fitted concentration of half-maximal effect). Summed up: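 ER-beta-UAS-bla HEK293T cells in 2% charcoal-stripped FBS medium treated with compound plus 1nM final 17-beta-estradiol for 16 hr at 37C. Beta-lactamase reporter read by FRET substrate fluorescence after 2 hours at room temperature.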
Chain of Estrogen receptor beta (Homo sapiens) (Q92731 whole entry, looked up): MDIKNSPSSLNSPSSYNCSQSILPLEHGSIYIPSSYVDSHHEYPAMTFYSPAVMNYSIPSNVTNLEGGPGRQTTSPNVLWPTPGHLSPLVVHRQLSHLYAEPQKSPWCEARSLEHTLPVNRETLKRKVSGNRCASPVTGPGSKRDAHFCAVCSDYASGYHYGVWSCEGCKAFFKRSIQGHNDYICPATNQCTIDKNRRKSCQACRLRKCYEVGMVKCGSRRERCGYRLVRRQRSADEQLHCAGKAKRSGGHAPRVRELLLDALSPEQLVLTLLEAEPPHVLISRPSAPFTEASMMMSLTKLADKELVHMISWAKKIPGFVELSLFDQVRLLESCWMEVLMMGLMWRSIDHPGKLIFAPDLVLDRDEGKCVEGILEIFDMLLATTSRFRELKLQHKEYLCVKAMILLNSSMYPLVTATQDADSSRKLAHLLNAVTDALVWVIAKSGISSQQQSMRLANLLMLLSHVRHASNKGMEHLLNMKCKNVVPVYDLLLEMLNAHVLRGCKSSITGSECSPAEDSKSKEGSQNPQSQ

The nature of assay [2]: qHTS assay to identify small molecule agonists of the androgen receptor (AR) signaling pathway in the presence of an antagonist - cell viability counter screen (AID 1259379). Note: nearly all actives have a fitted effect of over 25% in size. Note: potency is the fitted concentration of half-maximal effect. Summed up:
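Cells: MDA-kb2 (MMTV-luc, AR and GR elements), 3,000/well, 5 hr settle. Added: nilutamide 3.0uM final, then compounds (15 conc.). Incubation: 16 hr, 37C, no CO2. Read-out: CellTiter-Fluor, 1 hr, fluorescence.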

Assay [3] can be described thus: qHTS assay to identify small molecule agonists of the estrogen receptor beta (ER-beta) signaling pathway - cell viability counter screen (AID 1259380). Note: nearly all actives have a fitted effect of over 30% in size. Note: potency is the fitted concentration of half-maximal effect. In short, it runs like this:
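HEK293T ER-beta-UAS-bla; 2% CS-FBS; 6 hr pre-plate, 16 hr cpd at 37C/5% CO2; LiveBLAzer read first, then CellTiter-Glo 30 min RT, luminescence.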

The nature of assay [4]: qHTS assay to identify small molecule antagonists of the estrogen receptor beta (ER-beta) signaling pathway - cell viability counter screen (AID 1259382). Note: nearly all actives have a fitted effect of over 55% in size. Note: potency is the fitted concentration of half-maximal effect. Summed up: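 Cells: ER-beta-UAS-bla HEK293T, 2,000/well, 2% CS-FBS, 6 hr settle. Cpd + E2 (1nM final), 16 hr, 37C/5% CO2. Bla FRET substrate 2 hr RT, then CellTiter-Glo 30 min RT, luminescence.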
Assay [5] deals with Estrogen receptor (Homo sapiens) (UniProt P03372). Put plainly: qHTS assay to identify small molecule agonists of the estrogen receptor alpha (ER-alpha) signaling pathway in the presence of an antagonist (AID 1259383; calls by dose curve; note: top concentration of the series differs between compounds; nearly all actives have a fitted effect of over 15% in size). Summed up:
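VM7Luc4E2, endog. ER-alpha + 4×ERE-luc; charcoal-stripped FBS, phenol red-free, 5 d; 24hr plating; +10.0nM ICI-182,780 (final); cpds 15 conc, 22hr, 37C/5% CO2; ONE-Glo luminescence.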

A short description of assay [6]: qHTS assay to identify small molecule agonists or antagonists of the thyroid stimulating hormone receptor (TSHR) signaling pathway - wild type cell line counter screen (AID 1259384; calls by dose curve). In short, it runs like this:
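Wild-type Hek293 cells, 800/well, 18 h at 37C, then compound with Ro20-1724 for 30 min RT. cAMP by HTRF (cAMP-d2/anti-cAMP cryptate), 1 h RT, fluorescence read. 15 concentrations, triplicates.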

The target of assay [7] is Thyrotropin receptor (Homo sapiens) (UniProt P16473). As to the kind of experiment: qHTS assay to identify small molecule antagonists of the thyroid stimulating hormone receptor (TSHR) signaling pathway (AID 1259385; calls by dose curve; note: nearly all actives have a fitted effect of over 20% in size; note: potency is the fitted concentration of half-maximal effect). Summed up: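 TSHR-HEK293 cells (800/well) plated 18 h, then compounds with Ro20-1724 and TSH at 1.5 ng/mL final, 30 min at room temperature. cAMP quantified by HTRF (cAMP-d2/anti-cAMP-cryptate, 1 h); 15 concentrations in triplicate.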
Chain of Thyrotropin receptor (Homo sapiens) (P16473 whole entry, looked up): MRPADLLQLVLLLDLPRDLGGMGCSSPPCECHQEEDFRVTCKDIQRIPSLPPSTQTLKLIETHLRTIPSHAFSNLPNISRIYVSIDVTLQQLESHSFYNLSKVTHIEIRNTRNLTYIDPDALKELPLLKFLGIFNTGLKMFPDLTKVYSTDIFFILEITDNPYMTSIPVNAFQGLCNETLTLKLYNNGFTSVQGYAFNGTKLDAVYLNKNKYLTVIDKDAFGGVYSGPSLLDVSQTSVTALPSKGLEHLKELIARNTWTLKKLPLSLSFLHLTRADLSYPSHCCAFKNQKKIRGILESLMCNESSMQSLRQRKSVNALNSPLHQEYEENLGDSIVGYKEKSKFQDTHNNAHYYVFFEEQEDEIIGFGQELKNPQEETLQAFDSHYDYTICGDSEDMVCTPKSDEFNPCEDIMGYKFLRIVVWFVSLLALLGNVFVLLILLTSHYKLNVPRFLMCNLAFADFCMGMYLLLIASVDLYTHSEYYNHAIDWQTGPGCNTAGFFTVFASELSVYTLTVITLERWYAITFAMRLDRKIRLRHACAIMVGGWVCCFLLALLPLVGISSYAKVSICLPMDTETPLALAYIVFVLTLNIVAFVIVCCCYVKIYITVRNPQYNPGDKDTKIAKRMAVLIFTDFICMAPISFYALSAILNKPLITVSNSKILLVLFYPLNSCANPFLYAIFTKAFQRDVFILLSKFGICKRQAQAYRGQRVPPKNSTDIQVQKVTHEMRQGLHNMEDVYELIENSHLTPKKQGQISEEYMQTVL

A short description of assay [8]: qHTS assay to identify small molecule agonists of the estrogen receptor alpha (ER-alpha) signaling pathway in the presence of an antagonist - cell viability counter screen (AID 1259386).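 Note: series mostly up to about 92 µM; cells exposed to compounds for 22 h at 37 °C before the viability read; nearly all actives have a fitted effect of over 30% in size.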 Summed up: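 VM7Luc4E2, stripped-serum pre-culture 5 d; 24hr plating; +ICI-182,780 10.0nM final; cpds 15 conc, 22hr, 37C/5% CO2; CellTiter-Fluor added at 21hr, fluorescence 1hr later.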

Assay [9] is described as follows: qHTS assay to identify small molecule agonists of the progesterone receptor (PR) signaling pathway - cell viability counter screen (AID 1346799; calls by dose curve; note: nearly all actives have a fitted effect of over 45% in size). Summed up: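 Counter screen for cytotoxicity: compound-treated PR-UAS-bla HEK293T cells (16 hr, 37C, 5% CO2) were assayed with CellTiter-Glo, luminescence measured after 30 min at room temperature.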
A short description of assay [10]: qHTS assay to identify small molecule antagonists of the TGF-beta/Smad signaling pathway - cell viability counter screen (AID 1346824). Note: nearly all actives have a fitted effect of over 50% in size. Summed up:
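SBE-bla HEK 293T cells, incubated overnight, then compound plus 0.25 ng/mL TGF-beta1 (stock added) for 5 hr at 37 C. Viability was read in the same wells by CellTiter-Glo luminescence after 30 min at room temperature.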

A short description of assay [11]: qHTS assay to identify small molecule agonists of the TGF-beta/Smad signaling pathway - cell viability counter screen (AID 1346829). Note: top concentration of the series differs between compounds; nearly all actives have a fitted effect of over 45% in size. In short, it runs like this:
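Here the cytotoxicity of library compounds is measured in SBE-bla HEK 293T cells treated for 5 hr, using CellTiter-Glo added to wells already read for the beta-lactamase reporter.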

A short description of assay [12]: qHTS assay to identify small molecule agonists of the TGF-beta/Smad signaling pathway (AID 1346859; active = well fitted activation curve with a large enough effect in the signal ratio in the repeat runs, not every such curve was filed as active; the % refers to the signal ratio; note: series mostly up to about 77 µM). Summed up: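 Smad-responsive beta-lactamase reporter cells (HEK 293T) received compounds from DMSO stocks after overnight attachment, were incubated 5 hr, then treated 2 hr with FRET substrate before dual-emission fluorescence measurement (405 nm excitation).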

Assay [13] deals with Thyrotropin-releasing hormone receptor (Homo sapiens) (UniProt P34981). Put plainly: qHTS assay to identify small molecule antagonists of the thyrotropin-releasing hormone receptor (TRHR) signaling pathway (AID 1346877; active = well fitted inhibition curve with a large enough effect in the repeat runs, not every such curve was filed as active; note: series mostly up to about 51 µM). In short, it runs like this:
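Intracellular calcium fluorescence, read kinetically every second over 3 min, reports TRH-evoked signalling in HEK293 cells carrying TRHR. Test compounds were added 5 min ahead of a 1 nM TRH challenge.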

Assay [14] has the same target. As to the kind of experiment: qHTS assay to identify small molecule agonists of the thyrotropin-releasing hormone receptor (TRHR) signaling pathway (AID 1346891; calls by dose curve;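 note: HEK293 cells expressing TRHR with calcium dye readout; series mostly up to about 58 µM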). In short, it runs like this: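 Agonist-mode calcium mobilisation screen: TRHR-transfected HEK293 cells cultured overnight (18 h), dye-loaded for 2 h at 37 °C, exposed to compounds, and monitored by fluorescence for 3 min.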

A short description of assay [15]: Human pregnane X receptor (PXR) small molecule agonists, qHTS cell viability counter screen (AID 1346977). Note: nearly all actives have a fitted effect of over 50% in size. Note: potency is the fitted concentration of half-maximal effect. In short, it runs like this:
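Measures live-cell protease fluorescence (CellTiter-Fluor) in PXR-Luc HepG2 cells treated 24hr with compounds at 37C. Cells had 5hr to attach before pin transfer of DMSO solutions.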

The target in assay [16] is Estrogen receptor beta (Homo sapiens) (UniProt Q92731). As to the kind of experiment: qHTS assay to identify small molecule agonists of the estrogen receptor beta (ER-beta) signaling pathway (AID 1259377; active = well fitted activation curve with a large enough effect in the signal ratio in the repeat runs, not every such curve was filed as active; the % refers to the signal ratio). In short, it runs like this:
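A UAS-controlled beta-lactamase reporter in ER-beta-UAS-bla HEK293T cells reports receptor activation. Compounds act for 16 hr at 37C in 2% charcoal-stripped serum, and a FRET substrate is read by fluorescence after 2 hours.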

In assay [17] the target is Progesterone receptor (Homo sapiens) (UniProt P06401). As to the kind of experiment: qHTS assay to identify small molecule agonists of the progesterone receptor (PR) signaling pathway (AID 1346784; calls by dose curve; note: nearly all actives have a fitted effect of over 30% in size). In short, it runs like this: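 Agonist mode, quantitative HTS format in a HEK 293T line expressing a UAS-controlled beta-lactamase reporter; 16 hr compound exposure at 37C in 2% charcoal-stripped FBS, then LiveBLAzer B/G FRET fluorescence.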
Chain of Progesterone receptor (Homo sapiens) (P06401 whole entry, looked up): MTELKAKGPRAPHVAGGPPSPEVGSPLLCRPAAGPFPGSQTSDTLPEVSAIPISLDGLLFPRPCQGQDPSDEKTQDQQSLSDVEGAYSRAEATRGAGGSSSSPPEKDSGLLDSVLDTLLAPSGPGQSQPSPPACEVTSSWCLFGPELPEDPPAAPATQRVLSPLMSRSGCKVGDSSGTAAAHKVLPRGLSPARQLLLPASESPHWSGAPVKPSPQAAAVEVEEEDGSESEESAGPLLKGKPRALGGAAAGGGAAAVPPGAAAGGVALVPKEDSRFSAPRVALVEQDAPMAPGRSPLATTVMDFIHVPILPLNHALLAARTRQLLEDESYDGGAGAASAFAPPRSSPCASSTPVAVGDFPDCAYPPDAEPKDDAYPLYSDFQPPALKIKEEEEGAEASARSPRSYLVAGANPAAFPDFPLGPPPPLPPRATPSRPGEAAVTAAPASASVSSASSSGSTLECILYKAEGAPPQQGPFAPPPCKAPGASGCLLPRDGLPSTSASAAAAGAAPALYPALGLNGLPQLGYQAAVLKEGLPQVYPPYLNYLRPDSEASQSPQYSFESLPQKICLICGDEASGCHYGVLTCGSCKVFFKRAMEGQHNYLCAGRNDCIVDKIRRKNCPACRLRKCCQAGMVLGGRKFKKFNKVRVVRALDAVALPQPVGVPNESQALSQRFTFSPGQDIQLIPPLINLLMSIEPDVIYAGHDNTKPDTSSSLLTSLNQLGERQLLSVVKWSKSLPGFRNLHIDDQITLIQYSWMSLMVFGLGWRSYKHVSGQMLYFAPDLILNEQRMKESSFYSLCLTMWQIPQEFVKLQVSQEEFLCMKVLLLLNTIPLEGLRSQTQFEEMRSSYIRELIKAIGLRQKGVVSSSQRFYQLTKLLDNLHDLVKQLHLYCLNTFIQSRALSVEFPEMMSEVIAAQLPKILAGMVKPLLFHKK

Assay [18] has the same target. Put plainly: qHTS assay to identify small molecule antagonists of the progesterone receptor (PR) signaling pathway (AID 1346795; active = well fitted inhibition curve with a large enough effect in the signal ratio in the repeat runs, not every such curve was filed as active; the % refers to the signal ratio). In short, it runs like this: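 HEK293T PR-UAS-bla reporter cells in charcoal-stripped serum (2%) received compound after a 6 hr settling period, followed by R5020 agonist at 1 nM final; 16 hr incubation preceded the FRET substrate step and fluorescence measurement.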

A short description of assay [19]: qHTS assay to identify small molecule antagonists of the progesterone receptor (PR) signaling pathway - cell viability counter screen (AID 1346798). Note: series mostly up to about 92 µM; nearly all actives have a fitted effect of over 50% in size. In short, it runs like this:
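Same-well multiplex: after 16 hr at 37C with compound and R5020 stimulation, HEK293T cells carrying a UAS-bla reporter received LiveBLAzer substrate (2 hr RT), then CellTiter-Glo (30 min RT) for luminescent viability.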

Assay [20] has as its target Androgen receptor (Homo sapiens) (UniProt P10275). Put plainly: qHTS assay to identify small molecule agonists of the androgen receptor (AR) signaling pathway in the presence of an antagonist (AID 1259381; calls by dose curve; note: nearly all actives have a fitted effect of over 15% in size). Summed up: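 MDA-kb2 cells, 3,000/well, rested 5hr at 37C/0% CO2 → nilutamide 3.0uM final or buffer → compounds, 15 conc. → 16hr at 37C → ONE-Glo, 30min RT → luminescence.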

Chain of Estrogen receptor (Homo sapiens) (P03372 whole entry, looked up): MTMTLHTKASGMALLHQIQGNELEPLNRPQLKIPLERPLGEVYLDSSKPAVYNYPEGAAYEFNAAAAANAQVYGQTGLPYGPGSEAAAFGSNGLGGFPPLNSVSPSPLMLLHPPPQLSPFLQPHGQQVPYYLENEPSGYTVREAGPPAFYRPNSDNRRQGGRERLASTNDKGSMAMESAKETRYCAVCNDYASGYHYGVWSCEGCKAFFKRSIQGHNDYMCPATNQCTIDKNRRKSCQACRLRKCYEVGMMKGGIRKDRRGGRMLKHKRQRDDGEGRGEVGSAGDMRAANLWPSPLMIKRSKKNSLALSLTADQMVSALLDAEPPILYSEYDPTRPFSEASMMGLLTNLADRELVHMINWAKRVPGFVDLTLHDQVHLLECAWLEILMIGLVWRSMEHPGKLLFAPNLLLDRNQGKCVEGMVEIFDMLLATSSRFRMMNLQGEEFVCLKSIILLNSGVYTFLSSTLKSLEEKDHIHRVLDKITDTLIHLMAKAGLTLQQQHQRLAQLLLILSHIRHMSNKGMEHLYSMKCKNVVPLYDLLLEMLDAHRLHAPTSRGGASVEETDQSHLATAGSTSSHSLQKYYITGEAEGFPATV
Chain of Thyrotropin-releasing hormone receptor (Homo sapiens) (P34981 whole entry, looked up): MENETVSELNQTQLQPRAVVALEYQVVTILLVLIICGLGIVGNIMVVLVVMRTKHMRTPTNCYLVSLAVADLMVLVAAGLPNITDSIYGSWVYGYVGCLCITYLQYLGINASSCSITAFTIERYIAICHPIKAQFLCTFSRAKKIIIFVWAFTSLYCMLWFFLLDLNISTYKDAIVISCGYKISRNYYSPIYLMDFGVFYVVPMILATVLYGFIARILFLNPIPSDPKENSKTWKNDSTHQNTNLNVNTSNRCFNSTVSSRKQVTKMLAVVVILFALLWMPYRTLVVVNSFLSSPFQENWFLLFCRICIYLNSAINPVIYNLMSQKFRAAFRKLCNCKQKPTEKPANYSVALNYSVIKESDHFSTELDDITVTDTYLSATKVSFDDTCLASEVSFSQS
Chain of Androgen receptor (Homo sapiens) (P10275 whole entry, looked up): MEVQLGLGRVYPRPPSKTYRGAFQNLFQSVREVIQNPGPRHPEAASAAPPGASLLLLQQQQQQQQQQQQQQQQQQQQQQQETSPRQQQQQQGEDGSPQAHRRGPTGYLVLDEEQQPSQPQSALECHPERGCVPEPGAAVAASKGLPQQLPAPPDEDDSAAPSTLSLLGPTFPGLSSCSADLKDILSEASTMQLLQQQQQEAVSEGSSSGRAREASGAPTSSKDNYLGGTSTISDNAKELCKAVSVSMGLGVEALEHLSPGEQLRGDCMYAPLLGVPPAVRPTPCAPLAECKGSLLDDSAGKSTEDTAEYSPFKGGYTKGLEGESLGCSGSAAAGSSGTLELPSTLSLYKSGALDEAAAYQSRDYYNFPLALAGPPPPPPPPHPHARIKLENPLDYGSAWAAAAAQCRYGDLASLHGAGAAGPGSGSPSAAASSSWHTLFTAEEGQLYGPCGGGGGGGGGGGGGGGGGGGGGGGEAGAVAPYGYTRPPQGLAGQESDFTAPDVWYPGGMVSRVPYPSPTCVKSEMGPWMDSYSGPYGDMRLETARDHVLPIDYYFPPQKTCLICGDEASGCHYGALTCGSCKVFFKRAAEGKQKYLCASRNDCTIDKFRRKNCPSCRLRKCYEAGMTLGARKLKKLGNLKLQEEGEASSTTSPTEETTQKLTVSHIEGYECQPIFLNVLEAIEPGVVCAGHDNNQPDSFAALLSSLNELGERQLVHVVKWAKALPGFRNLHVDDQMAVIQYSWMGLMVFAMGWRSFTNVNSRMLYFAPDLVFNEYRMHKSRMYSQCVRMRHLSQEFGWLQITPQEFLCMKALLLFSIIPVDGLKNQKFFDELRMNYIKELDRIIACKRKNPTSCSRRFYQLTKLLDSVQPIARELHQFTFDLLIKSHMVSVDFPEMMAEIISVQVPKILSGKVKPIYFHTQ

In the case of `Nc1ccc(-c2ccc(N)c(Cl)c2)cc1Cl`, the Potency is 25.5 µM (active) and 30.6 µM (active) in assay [1]; “inactive and 54.5 µM (active)” in assay [2]; 30.6 µM (active) in assay [3]; 61.1 µM (active) in assay [4]; “inactive and 57 µM (active)” in [7]; 3.98 µM (active) and 54.5 µM (active) in assay [15]. Moreover, the Potency result in [5], in [6], in [8], in assay [9], in assay [10] and in assay [11] was “inactive” each time. The Potency result in assay [12], in assay [13] and in assay [14] was “inactive” in each case.
As to `COCC(=O)N(c1c(C)cccc1C)C(C)C(=O)OC` (stereo not given), the compound was classed as inactive in assay [16]. Further, the Potency result in assay [1], in assay [2], in assay [3], in assay [4], in [5] and in assay [6] was “inactive” throughout. Also, the Potency result in [7], in assay [8], in [17], in assay [18], in assay [19] and in [9] was “inactive” throughout. Besides, the Potency result in assay [10], in assay [11], in [12], in [13], in assay [14] and in assay [15] was “inactive” throughout.
Take `O=P1(N(CCCl)CCCl)NCCCO1` (stereo not given): the Potency entry in assay [2], in assay [3], in assay [4], in [5], in assay [6] and in assay [7] was “inactive” throughout. Also, the Potency result in [8], in assay [17], in assay [18], in [19], in assay [9] and in [10] was “inactive” in each case. The Potency entry in [11], in [12], in assay [13], in assay [14] and in assay [15] was “inactive” throughout.
For the compound `Cc1cc(Cl)ccc1OCC(=O)O`, the Potency result in assay [2], in assay [3], in assay [4], in [5], in assay [6] and in assay [7] was “inactive” in each case. For the same compound, the Potency entry in assay [8], in assay [17], in [18], in [19], in assay [9] and in assay [10] was “inactive” each time. For the same compound, the Potency result in assay [11], in assay [12] and in [15] was “inactive” each time. The outcome in assay [20] was inactive.
Regarding `CCCC[N+]1(C)CCCCC1`, the Potency result in assay [2], in assay [3], in assay [4], in assay [6], in [7] and in [8] was “inactive” in each case. The Potency result in assay [17], in [18], in assay [19], in assay [9], in [10] and in [11] was “inactive” throughout. Besides, the Potency entry in assay [12] and in assay [15] was “inactive” in each case.
With `CCC[N+]1(C)CCCCC1`, the Potency entry in [2], in [3], in assay [4], in assay [6], in assay [7] and in [8] was “inactive” throughout. The Potency entry in assay [17], in assay [18], in [19], in assay [9], in assay [10] and in assay [11] was “inactive” throughout. Besides, the Potency result in assay [12] and in [15] was “inactive” each time.

Values taken from PubChem BioAssay (Tox21).
